experiment: inhibitors of Chlamydomonas gravitaxis, primary screen, whole organism, Chlamydomonas reinhardtii, WT vs cilia-less mutant, absorbance, 96-well (AID 463189); conditions: OD600 absorbance, 2 days, at 10 µM, hits give high values;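 active = inhibition at or above 50% relative to wild type and mutant plate controls; inactive = inhibition below 50%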;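 also: 0% = wild type cc124 cells in DMSO and 100% = ciliumless bld1 mutant cells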

inhibition, inactive:
CCn1c(=O)[nH]c2cc(Cl)c(Cl)cc21 1.13%
Cc1nc2c(OCc3ccccc3)cccn2c1CC#N 3.47%
NCCS(=O)(=O)O 8.8%
CCCCCC(O)CCCC(=O)O (stereo not given) -1.48%
CN(Cc1cnc2nc(N)nc(N)c2n1)c1ccc(C(=O)N[C@H](CCC(=O)O)C(=O)O)cc1 -2.58%
CNC(=O)c1cc2c(cn1)[nH]c1ccccc12 4.1%
NC1(C(=O)O)CCCCC1 -2.27%
CN1CCCC1CCOC(C)(c1ccccc1)c1ccc(Cl)cc1 (stereo not given) 11.5%
COc1cc2c(CCNC(C)=O)c[nH]c2cc1O -0.037%
C#CCN(C)CCCOc1ccc(Cl)cc1Cl 24.1%
O=C(c1cc(O)c(O)c([N+](=O)[O-])c1)c1ccccc1F -0.57%
CC(CCc1ccc(O)cc1)NCCc1ccc(O)c(O)c1 (stereo not given) -1.59%
CC(=O)Oc1ccccc1C(=O)O -5.84%
CNC1(C)C2CCC(C2)C1(C)C (stereo not given) 2.45%
O=C(O)CCCCCC[C@H]1C(=O)NC(=O)N1CC[C@@H](O)C1CCCCC1 -0.469%
NCCc1cnc[nH]1 2.56%
C1CCC(N=C(NC23CC4CC(CC(C4)C2)C3)N2CCOCC2)CC1 2.95%
C=C1C(=O)O[C@@H]2[C@H]3O[C@]3(C)CCC=C(C)CC[C@@H]12 4.91%
N[C@H](CO)C(=O)O 3.16%
COc1cc2c(cc1C(F)(F)F)N(C(=O)Nc1cc(F)cc(-c3cccnc3)c1)CC2 0.852%
